Here are results for one sequence from article PMC7862700, “An all-to-all approach to the identification of sequence-specific readers for epigenetic DNA modifications on cytosine”.

Common to all, as to test: DAPPL (digital affinity profiling via proximity ligation, sequencing); 10 mM Tris-HCl pH 7.5, 50 mM NaCl, 1 mM DTT, 4% glycerol, room temperature, 30 min; GST-TFs on glutathione beads, 16-mer random dsDNA library, 0.1% formaldehyde crosslink after washing; high values mean tight binding
In one test the target is T1, FLI1 (Homo sapiens, UniProt Q01543 1-452).
T1 sequence: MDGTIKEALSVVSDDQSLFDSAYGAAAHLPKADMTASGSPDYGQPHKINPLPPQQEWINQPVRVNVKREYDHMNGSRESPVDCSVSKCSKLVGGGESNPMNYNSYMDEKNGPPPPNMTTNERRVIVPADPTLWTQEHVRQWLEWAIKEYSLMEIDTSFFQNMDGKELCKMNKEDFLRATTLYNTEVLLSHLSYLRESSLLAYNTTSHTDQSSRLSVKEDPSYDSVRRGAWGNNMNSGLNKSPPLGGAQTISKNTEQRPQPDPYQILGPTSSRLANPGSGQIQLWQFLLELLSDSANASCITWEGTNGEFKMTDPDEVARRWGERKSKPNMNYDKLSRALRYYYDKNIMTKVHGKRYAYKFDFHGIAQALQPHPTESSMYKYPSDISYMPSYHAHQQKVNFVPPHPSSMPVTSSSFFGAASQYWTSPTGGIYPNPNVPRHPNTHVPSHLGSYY
Particulars: protein: recombinant; tags: N-terminal GST; dsDNA, one strand shown. Summed up:
(§1)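 Sequencing on an Illumina NextSeq500 followed washing, crosslinking with 0.1% formaldehyde, proximity ligation (BsaI/T4 ligase, 1 h, 37 °C) and PCR amplification of pools that had been incubated for 30 min at room temperature with 200 nmole of a random double-stranded 16-mer DNA library in Tris/NaCl/DTT/glycerol buffer. Each pool held DNA-barcoded human transcription factors, expressed in yeast as GST fusions and captured on glutathione beads, plus a tag-only sample. Binding signal is a hexamer's read frequency for a factor divided by its frequency in the tag-only sample.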

The target in the next test is T2, ELK1 (Homo sapiens, UniProt P19419 1-428).
T2 sequence: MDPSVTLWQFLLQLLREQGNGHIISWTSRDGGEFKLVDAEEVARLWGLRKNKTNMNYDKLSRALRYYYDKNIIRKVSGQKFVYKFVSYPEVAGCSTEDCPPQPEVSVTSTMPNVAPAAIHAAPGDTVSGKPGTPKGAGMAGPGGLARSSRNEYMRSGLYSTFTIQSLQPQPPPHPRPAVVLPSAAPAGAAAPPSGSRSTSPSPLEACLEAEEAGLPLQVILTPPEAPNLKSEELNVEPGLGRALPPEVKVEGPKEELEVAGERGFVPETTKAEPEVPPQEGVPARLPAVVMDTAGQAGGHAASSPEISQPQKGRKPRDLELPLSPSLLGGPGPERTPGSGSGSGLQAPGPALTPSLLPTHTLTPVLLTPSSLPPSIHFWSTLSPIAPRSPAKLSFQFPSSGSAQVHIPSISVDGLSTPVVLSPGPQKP
Particulars: protein: recombinant; tags: N-terminal GST; dsDNA, one strand shown. In outline:
as §1

The next test has as its target T3, GABPA (Homo sapiens, UniProt Q06546 1-454).
T3 sequence: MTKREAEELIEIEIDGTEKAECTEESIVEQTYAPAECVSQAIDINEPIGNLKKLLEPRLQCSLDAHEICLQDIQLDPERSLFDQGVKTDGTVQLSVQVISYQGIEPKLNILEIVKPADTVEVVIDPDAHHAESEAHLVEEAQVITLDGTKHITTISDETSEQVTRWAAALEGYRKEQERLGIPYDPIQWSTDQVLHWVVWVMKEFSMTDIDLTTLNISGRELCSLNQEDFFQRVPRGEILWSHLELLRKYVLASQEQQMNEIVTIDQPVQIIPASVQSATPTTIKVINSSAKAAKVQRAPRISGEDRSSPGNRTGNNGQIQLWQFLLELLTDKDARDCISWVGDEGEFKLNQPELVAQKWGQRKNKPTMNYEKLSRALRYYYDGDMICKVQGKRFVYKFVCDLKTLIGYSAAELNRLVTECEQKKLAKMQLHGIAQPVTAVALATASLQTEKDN
The settings on record: protein: recombinant; tags: N-terminal GST; dsDNA, one strand shown. Summed up:
as §1

A further test deals with T4, ERG (Homo sapiens, UniProt P11308 1-479).
T4 sequence: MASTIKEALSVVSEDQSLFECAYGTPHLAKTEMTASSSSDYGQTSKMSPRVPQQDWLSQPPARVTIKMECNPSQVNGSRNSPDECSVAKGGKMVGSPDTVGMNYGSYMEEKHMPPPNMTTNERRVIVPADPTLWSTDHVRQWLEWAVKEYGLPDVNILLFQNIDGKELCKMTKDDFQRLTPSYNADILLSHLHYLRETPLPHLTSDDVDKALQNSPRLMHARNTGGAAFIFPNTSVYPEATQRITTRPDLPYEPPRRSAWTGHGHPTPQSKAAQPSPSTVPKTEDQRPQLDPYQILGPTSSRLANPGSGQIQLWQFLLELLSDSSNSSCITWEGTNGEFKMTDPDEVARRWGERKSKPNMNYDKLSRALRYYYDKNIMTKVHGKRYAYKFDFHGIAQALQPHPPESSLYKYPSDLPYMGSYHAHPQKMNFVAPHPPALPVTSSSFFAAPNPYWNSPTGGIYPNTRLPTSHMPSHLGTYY
Particulars: protein: recombinant; tags: N-terminal GST; dsDNA, one strand shown. In outline: as §1

The target in the next test is ELF1 (Homo sapiens, UniProt P32519 1-619). The settings on record: protein: recombinant; tags: N-terminal GST; dsDNA, one strand shown. Summed up:
as §1

A further test addresses T5, EHF (Homo sapiens, UniProt Q9NZC4 1-300).
T5 sequence: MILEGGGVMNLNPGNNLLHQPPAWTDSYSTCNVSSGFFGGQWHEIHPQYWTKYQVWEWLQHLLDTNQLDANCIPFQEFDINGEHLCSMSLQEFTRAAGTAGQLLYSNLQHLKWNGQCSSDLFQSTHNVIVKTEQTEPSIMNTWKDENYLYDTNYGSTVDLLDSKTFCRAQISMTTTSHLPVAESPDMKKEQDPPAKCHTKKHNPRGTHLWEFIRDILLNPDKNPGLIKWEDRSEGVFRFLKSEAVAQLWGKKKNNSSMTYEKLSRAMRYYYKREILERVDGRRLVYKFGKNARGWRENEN
The settings on record: protein: recombinant; tags: N-terminal GST; dsDNA, one strand shown. Summed up:
as §1

The target in the next test is SPI1 (Homo sapiens, UniProt P17947 1-270). The settings on record: protein: recombinant; tags: N-terminal GST; dsDNA, one strand shown. Summed up: as §1
The target in the next test is SPIB (Homo sapiens, UniProt Q01892 1-262). Particulars: protein: recombinant; tags: N-terminal GST; dsDNA, one strand shown. In outline: as §1
Another test concerns the target T6, ELK3 (Homo sapiens, UniProt P41970 1-407).
T6 sequence: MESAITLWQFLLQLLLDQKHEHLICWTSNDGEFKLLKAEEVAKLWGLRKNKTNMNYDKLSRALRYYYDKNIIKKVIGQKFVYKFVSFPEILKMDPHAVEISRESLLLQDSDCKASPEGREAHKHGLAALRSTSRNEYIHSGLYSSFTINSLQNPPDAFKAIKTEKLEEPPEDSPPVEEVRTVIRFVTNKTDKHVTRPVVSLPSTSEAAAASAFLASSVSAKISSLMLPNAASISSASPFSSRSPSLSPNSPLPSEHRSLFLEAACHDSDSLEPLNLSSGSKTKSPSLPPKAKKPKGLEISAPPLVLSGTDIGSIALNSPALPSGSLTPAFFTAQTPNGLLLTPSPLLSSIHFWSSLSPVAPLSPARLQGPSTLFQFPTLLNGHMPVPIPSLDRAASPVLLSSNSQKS
The settings on record: protein: recombinant; tags: N-terminal GST; dsDNA, one strand shown. Summed up:
as §1

For the next test, the target named is T7, FEV (Homo sapiens, UniProt Q99581 1-238).
T7 sequence: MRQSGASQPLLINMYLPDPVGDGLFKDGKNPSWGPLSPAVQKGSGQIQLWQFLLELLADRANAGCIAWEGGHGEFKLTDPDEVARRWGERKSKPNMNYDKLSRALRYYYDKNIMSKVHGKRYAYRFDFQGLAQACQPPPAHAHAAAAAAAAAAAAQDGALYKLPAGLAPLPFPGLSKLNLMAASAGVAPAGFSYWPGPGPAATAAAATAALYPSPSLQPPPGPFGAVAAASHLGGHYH
The settings on record: protein: recombinant; tags: N-terminal GST; dsDNA, one strand shown. In outline: as §1

The target in another test is ETV5 (Homo sapiens, UniProt P41161 1-510). The settings on record: protein: recombinant; tags: N-terminal GST; dsDNA, one strand shown. Summed up:
as §1

A further test concerns the target HSF1 (Homo sapiens, UniProt Q00613 1-529). The settings on record: protein: recombinant; tags: N-terminal GST; chain copies: 3; dsDNA, one strand shown. Summed up:
as §1

The target in the next test is T8, SPIC (Homo sapiens, UniProt Q8N5J4 1-248).
T8 sequence: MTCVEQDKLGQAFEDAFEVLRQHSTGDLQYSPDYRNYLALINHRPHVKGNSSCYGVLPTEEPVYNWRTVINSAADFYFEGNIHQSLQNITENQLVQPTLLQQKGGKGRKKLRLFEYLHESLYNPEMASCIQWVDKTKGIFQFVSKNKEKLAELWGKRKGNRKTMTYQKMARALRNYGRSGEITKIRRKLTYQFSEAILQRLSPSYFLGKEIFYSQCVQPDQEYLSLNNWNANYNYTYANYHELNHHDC
Particulars: protein: recombinant; tags: N-terminal GST; dsDNA, one strand shown. Summed up:
as §1

The next test has as its target ELF4 (Homo sapiens, UniProt Q99607 1-663). Particulars: protein: recombinant; tags: N-terminal GST; dsDNA, one strand shown. Summed up:
as §1

The target of another test is T9, ELK4 (Homo sapiens, UniProt P28324-2 1-405).
T9 sequence: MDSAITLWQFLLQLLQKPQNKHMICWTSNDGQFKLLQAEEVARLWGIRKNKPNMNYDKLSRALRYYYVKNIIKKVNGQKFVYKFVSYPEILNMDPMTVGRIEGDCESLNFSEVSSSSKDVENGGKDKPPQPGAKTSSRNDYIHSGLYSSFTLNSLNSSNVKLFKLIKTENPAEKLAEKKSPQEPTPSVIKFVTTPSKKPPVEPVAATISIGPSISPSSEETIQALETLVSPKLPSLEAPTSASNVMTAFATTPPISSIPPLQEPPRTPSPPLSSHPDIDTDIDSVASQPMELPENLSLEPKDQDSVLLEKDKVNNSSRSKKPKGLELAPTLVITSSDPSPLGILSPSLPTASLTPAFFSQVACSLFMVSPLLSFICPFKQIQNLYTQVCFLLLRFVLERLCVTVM
Particulars: protein: recombinant; tags: N-terminal GST; dsDNA, one strand shown. Summed up: as §1

The next test addresses T10, ETV2 (Homo sapiens, UniProt O00321 1-342).
T10 sequence: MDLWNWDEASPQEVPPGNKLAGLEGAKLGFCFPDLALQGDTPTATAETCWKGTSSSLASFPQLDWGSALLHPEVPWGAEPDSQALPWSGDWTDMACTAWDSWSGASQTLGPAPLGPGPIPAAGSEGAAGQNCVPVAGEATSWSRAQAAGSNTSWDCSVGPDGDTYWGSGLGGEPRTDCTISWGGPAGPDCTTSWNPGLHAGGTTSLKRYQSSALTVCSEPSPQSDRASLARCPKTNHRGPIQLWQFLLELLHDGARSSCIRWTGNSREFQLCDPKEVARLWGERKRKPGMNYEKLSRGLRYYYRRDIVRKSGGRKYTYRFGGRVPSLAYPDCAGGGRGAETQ
The settings on record: protein: recombinant; tags: N-terminal GST; dsDNA, one strand shown. Summed up: as §1

The target of the next test is CRX (Homo sapiens, UniProt O43186 1-299). Particulars: protein: recombinant; tags: N-terminal GST; dsDNA, one strand shown. Summed up: as §1
In a further test the target is ETV1 (Homo sapiens, UniProt P50549 1-477). Particulars: protein: recombinant; tags: N-terminal GST; dsDNA, one strand shown. Summed up:
as §1

Sequence of ELF1 (P32519 whole entry): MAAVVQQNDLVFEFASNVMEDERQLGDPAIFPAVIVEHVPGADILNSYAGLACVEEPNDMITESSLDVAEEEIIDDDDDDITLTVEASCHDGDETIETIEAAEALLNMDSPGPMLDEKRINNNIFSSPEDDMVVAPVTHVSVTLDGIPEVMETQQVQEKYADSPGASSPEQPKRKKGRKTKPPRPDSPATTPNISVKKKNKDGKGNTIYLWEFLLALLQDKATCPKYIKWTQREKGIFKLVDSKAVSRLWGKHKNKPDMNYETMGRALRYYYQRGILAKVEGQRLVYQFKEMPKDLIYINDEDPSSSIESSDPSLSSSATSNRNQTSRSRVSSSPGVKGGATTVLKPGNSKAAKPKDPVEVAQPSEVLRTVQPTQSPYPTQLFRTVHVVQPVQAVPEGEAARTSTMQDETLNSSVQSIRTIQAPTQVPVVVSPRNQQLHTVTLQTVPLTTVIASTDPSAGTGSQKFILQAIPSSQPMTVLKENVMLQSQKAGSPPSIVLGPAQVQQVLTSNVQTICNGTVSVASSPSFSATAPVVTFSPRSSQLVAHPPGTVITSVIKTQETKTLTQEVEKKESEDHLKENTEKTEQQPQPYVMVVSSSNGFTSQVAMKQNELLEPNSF
Sequence of ETV5 (P41161 whole entry): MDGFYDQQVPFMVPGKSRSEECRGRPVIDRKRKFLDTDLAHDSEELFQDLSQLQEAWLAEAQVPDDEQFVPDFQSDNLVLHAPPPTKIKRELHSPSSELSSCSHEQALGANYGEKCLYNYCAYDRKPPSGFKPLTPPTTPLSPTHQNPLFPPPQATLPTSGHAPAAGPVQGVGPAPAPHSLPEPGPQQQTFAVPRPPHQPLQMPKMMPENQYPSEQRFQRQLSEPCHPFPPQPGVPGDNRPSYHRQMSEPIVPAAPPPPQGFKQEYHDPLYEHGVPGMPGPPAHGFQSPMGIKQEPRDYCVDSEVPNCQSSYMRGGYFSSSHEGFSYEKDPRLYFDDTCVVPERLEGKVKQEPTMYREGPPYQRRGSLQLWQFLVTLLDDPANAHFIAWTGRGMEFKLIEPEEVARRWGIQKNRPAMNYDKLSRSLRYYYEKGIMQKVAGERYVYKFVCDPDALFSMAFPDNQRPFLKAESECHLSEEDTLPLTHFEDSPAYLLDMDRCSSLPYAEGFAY
Sequence of ETV1 (P50549 whole entry): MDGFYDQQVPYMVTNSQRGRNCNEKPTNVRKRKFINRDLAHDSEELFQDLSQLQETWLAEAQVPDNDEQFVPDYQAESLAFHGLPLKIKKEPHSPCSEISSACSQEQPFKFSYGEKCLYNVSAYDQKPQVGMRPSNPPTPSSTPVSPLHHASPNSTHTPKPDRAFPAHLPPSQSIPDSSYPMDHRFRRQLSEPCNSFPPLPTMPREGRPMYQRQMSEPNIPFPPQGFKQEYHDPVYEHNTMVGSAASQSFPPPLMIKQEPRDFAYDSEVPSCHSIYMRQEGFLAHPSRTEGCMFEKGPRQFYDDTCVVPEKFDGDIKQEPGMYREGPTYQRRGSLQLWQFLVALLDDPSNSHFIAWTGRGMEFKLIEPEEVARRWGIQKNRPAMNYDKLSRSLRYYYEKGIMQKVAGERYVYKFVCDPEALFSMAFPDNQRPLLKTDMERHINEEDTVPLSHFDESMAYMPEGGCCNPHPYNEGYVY
Sequence of ELF4 (Q99607 whole entry): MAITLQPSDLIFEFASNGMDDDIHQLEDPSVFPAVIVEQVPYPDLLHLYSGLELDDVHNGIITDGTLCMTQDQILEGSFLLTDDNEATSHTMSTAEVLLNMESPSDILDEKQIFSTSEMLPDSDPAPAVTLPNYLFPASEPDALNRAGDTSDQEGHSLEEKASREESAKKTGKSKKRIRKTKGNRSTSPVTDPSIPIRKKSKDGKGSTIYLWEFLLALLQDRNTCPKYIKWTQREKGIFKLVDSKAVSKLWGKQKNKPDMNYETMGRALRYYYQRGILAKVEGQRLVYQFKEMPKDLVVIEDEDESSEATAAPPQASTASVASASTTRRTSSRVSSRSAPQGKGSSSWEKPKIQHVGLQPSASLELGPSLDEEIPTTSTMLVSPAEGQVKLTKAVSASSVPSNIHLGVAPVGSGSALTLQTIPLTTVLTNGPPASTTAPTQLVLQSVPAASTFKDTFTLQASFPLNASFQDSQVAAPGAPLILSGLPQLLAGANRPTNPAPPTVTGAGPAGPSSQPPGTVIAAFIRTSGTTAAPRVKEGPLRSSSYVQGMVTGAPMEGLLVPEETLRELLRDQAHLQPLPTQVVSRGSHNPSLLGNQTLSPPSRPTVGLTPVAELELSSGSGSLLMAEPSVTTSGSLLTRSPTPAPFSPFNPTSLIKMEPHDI
Sequence of SPIB (Q01892 whole entry): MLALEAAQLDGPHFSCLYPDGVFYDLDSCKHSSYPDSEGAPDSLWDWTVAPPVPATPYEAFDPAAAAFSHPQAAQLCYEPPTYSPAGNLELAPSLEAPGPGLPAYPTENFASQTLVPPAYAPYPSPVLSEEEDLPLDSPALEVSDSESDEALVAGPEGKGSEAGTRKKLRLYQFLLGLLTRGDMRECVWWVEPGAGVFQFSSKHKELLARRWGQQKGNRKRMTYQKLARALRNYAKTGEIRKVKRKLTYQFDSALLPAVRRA
Sequence of CRX (O43186 whole entry): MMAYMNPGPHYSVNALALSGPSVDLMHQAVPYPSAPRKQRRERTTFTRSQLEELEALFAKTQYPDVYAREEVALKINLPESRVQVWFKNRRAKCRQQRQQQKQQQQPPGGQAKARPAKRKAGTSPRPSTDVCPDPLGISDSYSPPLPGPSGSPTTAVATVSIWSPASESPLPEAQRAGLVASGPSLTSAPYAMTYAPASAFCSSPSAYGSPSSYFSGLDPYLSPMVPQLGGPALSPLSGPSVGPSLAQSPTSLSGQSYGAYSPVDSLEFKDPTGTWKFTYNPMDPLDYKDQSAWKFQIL
Sequence of HSF1 (Q00613 whole entry): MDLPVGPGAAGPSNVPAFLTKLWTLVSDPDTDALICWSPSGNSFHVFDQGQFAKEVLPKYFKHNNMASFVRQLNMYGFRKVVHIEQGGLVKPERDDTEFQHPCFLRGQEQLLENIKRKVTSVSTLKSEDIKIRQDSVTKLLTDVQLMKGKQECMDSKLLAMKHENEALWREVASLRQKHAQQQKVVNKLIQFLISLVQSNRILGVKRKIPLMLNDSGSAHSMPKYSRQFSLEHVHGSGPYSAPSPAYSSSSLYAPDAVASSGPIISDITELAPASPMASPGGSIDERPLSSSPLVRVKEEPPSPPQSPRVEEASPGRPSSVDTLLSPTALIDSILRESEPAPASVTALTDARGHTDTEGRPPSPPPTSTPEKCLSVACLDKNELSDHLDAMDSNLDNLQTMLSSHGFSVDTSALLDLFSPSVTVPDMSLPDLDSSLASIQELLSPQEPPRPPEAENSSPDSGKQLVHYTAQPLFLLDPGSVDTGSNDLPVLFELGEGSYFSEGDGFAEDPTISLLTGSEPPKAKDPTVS

Turning to TTATCA, the binding signal in the test with FLI1 was 1.16 fold enrichment (6-mer frequency, TF over GST control); with ELK1 it was 1.15 fold enrichment (6-mer frequency, TF over GST control); with GABPA it was 1.05 fold enrichment (6-mer frequency, TF over GST control); in the test with ERG, 1.06 fold enrichment (6-mer frequency, TF over GST control); with ELF1, 1.15 fold enrichment (6-mer frequency, TF over GST control); with EHF, 1.02 fold enrichment (6-mer frequency, TF over GST control). Further, the binding signal with SPI1 was 1.09 fold enrichment (6-mer frequency, TF over GST control); in the test with SPIB, 1.1 fold enrichment (6-mer frequency, TF over GST control); with ELK3 it was 1.17 fold enrichment (6-mer frequency, TF over GST control); in the test with FEV, 1.06 fold enrichment (6-mer frequency, TF over GST control); with ETV5, 1.05 fold enrichment (6-mer frequency, TF over GST control); with HSF1, 1.44 fold enrichment (6-mer frequency, TF over GST control). Also, the binding signal was 1.12 fold enrichment (6-mer frequency, TF over GST control) in the test with SPIC; 1.08 fold enrichment (6-mer frequency, TF over GST control) with ELF4; 1.2 fold enrichment (6-mer frequency, TF over GST control) with ELK4; 1.13 fold enrichment (6-mer frequency, TF over GST control) with ETV2; 2.19 fold enrichment (6-mer frequency, TF over GST control) with CRX; 1.06 fold enrichment (6-mer frequency, TF over GST control) with ETV1.
